Structures are written as SMILES. Several values for one entry are separate records, joined by “and”; a condition that tells them apart may be missing. Equal values may be shown once. Activity calls are given as the source filed them. The calls were made as follows: active = hit-call score of the fitted dose curve at least 0.9, where 1 is the maximum; inactive = score below 0.9.

Read-out in the test: Decorin, DCN (gene 1634)
In words: BSK_MyoF_Decorin: BioMAP Diversity Plus: MyoF Assay for Decorin Biomarker Activity (AID 2284265). To be noted: primary human lung fibroblasts. Here is the method: BSK_MyoF is a cell-based, multiplexed-readout assay that uses lung fibroblasts, […], with measurements taken at 24 hours after chemical dosing in a microplate: 96-well plate.BSK_MyoF_Decorin is an assay component measured in the BSK_MyoF assay. It measures Decorin antibody related to regulation of gene expression using ELISA technology.Data from the assay component BSK_MyoF_Decorin was analyzed at the endpoint, BSK_MyoF_Decorin, in the positive analysis fitting direction relative to DMSO as the negative control and baseline of activity. Using a type of binding reporter, gain or loss-of-signal activity can be used to understand protein changes. To generalize the intended target to other relatable targets, this assay endpoint is annotated to the 'cell adhesion molecules' intended target family, where the subfamily is 'decorin'.
The levels of cell surface (or secreted, indicated by the prefix "s") biomarker endpoints were measured by ELISA. Overt cytotoxicity to cells in confluent adherent cultures (all systems other than the BT system) was assessed by measuring total protein levels using sulforhodamine B (SRB) staining in parallel cultures at the time of biomarker measurements, indicated as SRB endpoints. For proliferation assays for adherent cell types, individual cell types are cultured at sub-confluence and relative cell numbers quantified by SRB staining at time points optimized for each system (48 h: 3C and CASM3C systems; 72 h: BT and HDF3CGF systems; 96 h: SAg system). SRB was performed by staining cells with 0.1% SRB after fixation with 10% TCA and reading wells at 560 nm.Viability and proliferation of PBMC (T cells) was quantified by Alamar Blue reduction for the SAg and BT systems. For PBMC viability (referred to as PBMC Cytotoxicity within the assay endpoint names), cells were plated (75,000/well in a 96-well plate) and then chemical samples added for 1 h before addition of activators, SEB and TSST-1 (20 ng/mL final concentration each). Cells were incubated for 90 h. Then, Alamar Blue (20 uL/well) (Invitrogen, Cat DAL1100) was added for 6 h, and the plates were read with a fluorescence microplate reader at 546/580 nm (excitation/emission). For PBMC proliferation, cells were plated and activated as above but incubated for only 16 h prior to addition of Alamar Blue. Plates were read after 6 h.
On to `O=C(OC1CCCCC1)c1ccccc1C(=O)OC1CCCCC1`, for which the outcome was inactive.

Regarding `CCNc1nc(NC(C)(C)C)nc(SC)n1`, the outcome was inactive.

`COP(=S)(OC)Oc1cc(Cl)c(Cl)cc1Cl`: the outcome was inactive.

Consider `CCSC(C)CC1CC(=O)C(C(CC)=NOC/C=C/Cl)=C(O)C1` (stereo unspecified), for which the result was inactive.

On to `O=[N+]([O-])c1ccc2c3c(cccc13)CC2`, for which the result was inactive.

As to `CCOC(=O)/C=C(C)/C=C/C[C@@H](C)CCCC(C)C`, the AC50 was 20 µM (active).

In the case of `COC[C@H](C)N(C(=O)CCl)c1c(C)csc1C`, the result was inactive.

On to `Nc1ccc(-c2ccc(N)c(Cl)c2)cc1Cl`, for which the outcome was inactive.

For `OCc1ccco1`, the result was inactive.

With `Oc1ccc(-c2ccccc2)cc1`, the outcome was inactive.

In the case of `CCOP(=S)(OCC)SCCS(=O)(=O)CC`, the result was inactive.

Regarding `ClC(Cl)=C(Cl)C(Cl)=C(Cl)Cl`, the outcome was inactive.

As for `Nc1cccc2ccccc12`, the result was inactive.

Consider `ClC1=C(Cl)[C@]2(Cl)[C@H]3[C@H]([C@H]4C=C[C@H]3C4)[C@@]1(Cl)C2(Cl)Cl`, for which the result was inactive.

Consider `O=S(=O)(c1ccc(Cl)cc1)c1ccc(Cl)cc1`, for which the result was inactive.

For `O=Cc1cccc(Oc2ccccc2)c1`, the result was inactive.

Turning to `CCCCC(CC)CO[N+](=O)[O-]` (stereo unspecified), the outcome was inactive.

Turning to `CC(C)CCCCCCOC(=O)c1ccccc1C(=O)OCCCCCCC(C)C`, the outcome was inactive.

As to `Oc1c(I)cc(I)cc1I`, the result was inactive.

Regarding `CCOP(=S)(OCC)Oc1ccc(S(C)=O)cc1` (stereo unspecified), the outcome was inactive.

In the case of `CC(C)c1ccc(CO)cc1`, the result was inactive.

With `COP(=S)(OC)Oc1ccc(S(=O)(=O)N(C)C)cc1`, the result was inactive.

Take `CC(=O)C(Cl)C(=O)N(C)C` (stereo unspecified): the outcome was inactive.

Consider `NC(=S)Nc1ccccc1`, for which the outcome was inactive.

As for `CC1(C)Cc2cccc(O)c2O1`, the result was inactive.

As to `BrCCBr`, the outcome was inactive.

Regarding `COP(=S)(OC)Oc1ccc(Sc2ccc(OP(=S)(OC)OC)cc2)cc1`, the outcome was inactive.

`O=C(O)C(F)(F)C(F)(F)C(F)(F)C(F)(F)C(F)(F)C(F)(F)C(F)(F)C(F)(F)C(F)(F)C(F)(F)F`: the AC50 is 5.02 µM (active) and 5.16 µM (active).

As to `O=C(O)CCC(F)(C(F)(F)F)C(F)(F)F`, the outcome was inactive.

With `COC(=O)c1sccc1S(=O)(=O)NC(=O)Nc1nc(C)nc(OC)n1`, the result was inactive.

Consider `COc1cc(OC)nc(NC(=O)NS(=O)(=O)c2ncccc2C(=O)N(C)C)n1`, for which the outcome was inactive.

As to `CCCCCCCCC(=O)NCc1ccc(O)c(OC)c1`, the result was inactive.

Consider `Nc1ncc([N+](=O)[O-])s1`, for which the outcome was inactive.

As for `O=C(O)C(F)(F)C(F)(F)C(F)(F)C(F)(F)C(F)(F)C(F)(F)F`, the outcome was inactive.

For `COP(=S)(OC)Oc1c(Cl)cc(C)cc1Cl`, the outcome was inactive.

`C(=NC1CCCCC1)=NC1CCCCC1`: the result was inactive.

In general, AC50 refers to the concentration at which the activity in the assay is half-maximal.

These data come from PubChem BioAssay (EPA / NIEHS).
